Compound activity as filed in PubChem BioAssay.
Anthrax LF prot: Bacillus anthracis LF protease inhibitors, primary screen, biochemical, multiplex microsphere, MLPCN library; 0.12% of 360,000 active; multiplex microsphere protease cleavage assay; Lethal factor (Bacillus anthracis), P15917; inhibition, % at 10 µM; AID 588501, 2011
Target sequence (P15917 whole entry, looked up): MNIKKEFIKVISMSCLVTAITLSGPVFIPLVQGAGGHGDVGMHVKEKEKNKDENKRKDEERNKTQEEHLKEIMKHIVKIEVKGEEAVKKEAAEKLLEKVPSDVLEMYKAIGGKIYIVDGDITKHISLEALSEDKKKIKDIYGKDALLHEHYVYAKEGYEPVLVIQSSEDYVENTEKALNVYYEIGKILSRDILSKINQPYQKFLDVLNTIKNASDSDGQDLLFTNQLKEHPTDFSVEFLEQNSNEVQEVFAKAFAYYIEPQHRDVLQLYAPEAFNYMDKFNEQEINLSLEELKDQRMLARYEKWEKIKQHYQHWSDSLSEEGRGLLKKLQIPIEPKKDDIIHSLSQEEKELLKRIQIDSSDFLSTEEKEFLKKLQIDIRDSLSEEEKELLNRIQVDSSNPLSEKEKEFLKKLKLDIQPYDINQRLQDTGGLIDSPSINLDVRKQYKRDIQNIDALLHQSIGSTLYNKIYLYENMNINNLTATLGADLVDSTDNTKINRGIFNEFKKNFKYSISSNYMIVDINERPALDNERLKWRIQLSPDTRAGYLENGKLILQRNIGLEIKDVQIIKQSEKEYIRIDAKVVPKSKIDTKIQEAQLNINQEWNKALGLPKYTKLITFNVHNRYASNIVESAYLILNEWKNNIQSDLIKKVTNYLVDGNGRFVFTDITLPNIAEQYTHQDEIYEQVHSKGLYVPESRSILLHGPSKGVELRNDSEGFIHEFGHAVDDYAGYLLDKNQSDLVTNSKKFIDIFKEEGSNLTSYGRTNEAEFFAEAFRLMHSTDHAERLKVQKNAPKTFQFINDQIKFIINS
BoNT A protease: BoNT/A light chain protease inhibitors, primary screen, biochemical, flow cytometry, MLPCN library. multiplex microsphere protease substrate cleavage. inhibition, % at 10 µM. 0.17% of 360,000 active. AID 588499, 2011
BJeLR viability: MLPCN primary cell-based screen for lethality selective to Ras in HRASV12 cells; 0.17% of 300,000 active; BJeLR (HRASV12) viability, CellTiter-Glo ATP luminescence, 48 h; inhibition, % (no concentration beside the values); in the data active means inhibition above about 50%; inconclusive means no clear call, values can overlap the other calls
BH1578 lux ind: inducers of Vibrio cholerae quorum light production without autoinducers, primary screen, BH1578 luxS cqsA deficient, single point; V. cholerae BH1578 lux reporter, luminescence, 6 h; activation, % at 18.7 µM; AID 588436, 2011; 0.16% of 350,000 active; in the data active means activation mostly above about 9.7%, no sharp cut-off; inconclusive means no clear call, values can overlap the other calls; inactive means mostly below about 3.7%
BoNT-F LC inh: BoNT/F light chain protease inhibitors, primary screen, biochemical, flow cytometry, MLPCN library. AID 588497, 2011. Multiplex microsphere protease cleavage assay. inhibition, % at 10 µM. 0.22% of 360,000 active; in the data active means inhibition above about 35%, passing the limit was not always enough; inconclusive means no clear call, values can overlap the other calls
Autofluor counter: counter-screen for toxin protease inhibitors: compound fluorescence; compound autofluorescence counterscreen, microsphere flow cytometry; hits give high values; fluorescence intensity (concentration not given with the values); 3.1% of 360,000 active; AID 624483; in the data active means fluorescence intensity above about 16000; inconclusive means no clear call, values can overlap the other calls
Each line names hits and unclear results; the compound was inactive in the other large screens; ! = not confirmed by another sample. Hits are enriched below; roughly 3.7% of the tested compounds scored in any of these assays. Unless noted, no stated cut-off is given here; in the data, active means inhibition above about 30%; inconclusive means no clear call, values can overlap the other calls; inactive means below that.

COc1ccc(CN2CCC[C@]3(N[C@H](c4ccc(C)cc4)[C@@H]4C(=O)N(Cc5ccccc5)C(=O)[C@@H]43)C2=O)cc1	none (no result: BJeLR viability)
CCOCCCNc1ncnc2c1[nH]c1ccccc12	none
COc1ccc(OC)c(NC(=O)CCNC(=O)N2CC(=O)Nc3ccccc32)c1	none (no result: BJeLR viability)
CC1CCN(C(=O)C2CCC(CNS(=O)(=O)c3ccc4c(c3)C(C)(C)C(=O)N4C)CC2)CC1 (stereo not given)	none (no result: BJeLR viability)
COc1ccc(C(CNC(=O)c2cccc(S(=O)(=O)N(C)c3ccccc3)c2)N2CCCC2)cc1 (stereo not given)	Autofluor counter 59722 (no result: BJeLR viability)
COC(=O)C1=C(C)OC(N)=C(C#N)C1c1cc(OC)c(OCC(N)=O)cc1Cl (stereo not given)	BoNT A protease inconclusive, Autofluor counter 23456
CCCCCC(=O)N1CCN(CCN=CC2=C(O)CC(c3cccs3)CC2=O)CC1 (stereo not given)	Autofluor counter 19021!
CCc1ccccc1NC(=O)c1cnccn1	Autofluor counter 21346
CCOC(=O)Cn1c(-c2ccc(Cl)nc2)nc2ccccc21	Autofluor counter 22764
Cc1cccc(C=Nc2ccccc2C(N)=O)c1	Autofluor counter 24521
Nc1ncnc2c1ccn2[C@H]1CN(Cc2ccc(Cl)cc2)C[C@@H](CO)O1	none (no result: BJeLR viability)
O=C(NC1CCCCC1)C(c1ccco1)N(C(=O)c1csnn1)C1CCCC1 (stereo not given)	Autofluor counter 22986
COc1ccc(CC(=O)Nc2ccc(S(=O)(=O)Nc3nc(C)cc(C)n3)cc2)cc1	Autofluor counter 19652 (no result: BJeLR viability)
O=C(c1cccs1)N1C[C@@H](n2cc(C3CC3)nn2)[C@H](O)C[C@@H]1c1ccc(Cl)cc1	none (no result: BJeLR viability)
O=C(CCc1ccccc1)NNC(=O)COc1ccccc1	BoNT A protease inconclusive, Autofluor counter 24872
CCNc1ccc(Br)cc(C(=O)/C=C/c2c(Cl)cccc2Cl)c1=O	BoNT A protease 59.0
COc1ccc(N(CC(=O)NCc2ccc(F)cc2)S(=O)(=O)c2c(C)noc2C)cc1	none
Cc1ccc(C(=O)COC(=O)CNC(=O)c2ccco2)cc1	Autofluor counter 20040
N#Cc1c(NC(=S)NC(=O)Cc2cccs2)sc2c1CCCCC2	Autofluor counter 20268
COC(=O)CN1C(=O)C2(OCCCO2)c2ccccc21	none
COc1ccc(-c2nnn(CC(=O)N(C3CCCC3)C(C)C(=O)NC3CCCC3)n2)cc1OC (stereo not given)	none (no result: BH1578 lux ind)
COc1ccc(NC(=O)Nc2ccccc2SC)cc1	none
CCOC(=O)C1=C(N)OC2=C(C(=O)CC(C)(C)C2)C1c1cccnc1 (stereo not given)	Autofluor counter 22141
O=C1C2CC=CCC2C(=O)N1c1n[nH]c(CCc2ccccc2)n1 (stereo not given)	BoNT A protease inconclusive, Autofluor counter 18666
CCOC(=O)C1C(=O)CC(C)(O)C(C(=O)OCC)C1c1ccccc1OC (stereo not given)	Autofluor counter 21006
O=C(CC(C(=O)N1CCc2ccccc21)n1ccnc1)NCC1CCCO1 (stereo not given)	Autofluor counter 22602
CCOC(=O)C1C(=O)NC(N2CCOCC2)=NC1c1ccco1 (stereo not given)	none
Cc1c(NC(=O)CSc2nnnn2-c2ccc(O)cc2)c(=O)n(-c2ccccc2)n1C	BoNT A protease inconclusive, Autofluor counter 23720
CC(O)c1cccc(NC2=CC(=O)CC(C)(C)C2)c1 (stereo not given)	Autofluor counter 22635
CCCCOCCCNC(=O)C[C@@H]1C[C@@]2(C(=O)OC)CCCCC=C2N(Cc2ccco2)C1=O	none (no result: BJeLR viability, BH1578 lux ind)
Cc1cccnc1Sc1c([N+](=O)[O-])ncn1C	none
CN=C1SC(CC(=O)Nc2cccc(C(F)(F)F)c2)C(=O)N1C (stereo not given)	Autofluor counter 16700
CN1CCC(N2CCN(C3CN(C4CCCC4)S(=O)(=O)C3)CC2)CC1 (stereo not given)	none (no result: BJeLR viability, BH1578 lux ind)
CCC(=O)N(C)C[C@H]1Oc2ncc(C#Cc3cccnc3)cc2C(=O)N([C@@H](C)CO)C[C@@H]1C	none (no result: BJeLR viability)
O=C1c2oc3ccccc3c(=O)c2C(c2cccc(Br)c2)N1Cc1ccco1 (stereo not given)	Autofluor counter 20275
Cc1cc(C(=O)CSCCCn2c(=O)[nH]c3ccccc32)c(C)n1C	none (no result: BH1578 lux ind)
CCCc1nc2oc3c(NCc4ccccn4)ncnc3c2c2c1COC(C)(C)C2	none
O=c1[nH]c2ccccc2n1CCCSCCCn1c(=O)[nH]c2ccccc21	BoNT A protease inconclusive, Autofluor counter 19717
CCOC(=O)N1CCN(Cc2nc3c(c(=O)n(C)c(=O)n3C)n2CCCc2ccccc2)CC1	Autofluor counter 20078
CCc1nc2ccc(C(=O)NCCc3ccccn3)cn2c1N(CC)CCOC	none (no result: BJeLR viability)
CCN(CC)c1ccc(NC(=S)NC(=O)c2ccco2)cc1	none
COc1cccc(C(NC(C)=O)c2nc(-c3ccc4c(c3)OCO4)cs2)c1 (stereo not given)	none (no result: BJeLR viability)
FC(F)(F)c1ccccc1Cc1c(-c2cccc(Cl)c2)nc2ccc(Cl)cn12	none (no result: BJeLR viability, BH1578 lux ind)
CCOC(=O)c1ccc(NC(=O)C(C)NS(=O)(=O)c2ccc(OC)cc2)cc1 (stereo not given)	Autofluor counter 16181
CCC1OC(C(C)C)Cc2[nH][nH]c(=O)c21 (stereo not given)	none (no result: BJeLR viability, BH1578 lux ind)
CCC(=O)N1CCC1(C)C(=O)Nc1ccc(OC(F)F)cc1 (stereo not given)	none (no result: BJeLR viability)
CCOC(=O)[C@]12CCC=C1N(Cc1cccc3ccccc13)C(=O)[C@H](CC(=O)N1CCOCC1)C2	none (no result: BJeLR viability, BH1578 lux ind)
CCOc1ncnc2c1oc1nc(CC(C)C)c3c(c12)CC(C)(C)OC3	Autofluor counter 19881
COc1ccc2occ(C(=O)c3ccc(N)cc3)c2c1	BoNT-F LC inh inconclusive
CCOc1ccc(Nc2nc3c(c(=O)[nH]2)CCC3)cc1	Autofluor counter 16524 (no result: BJeLR viability)
Cc1ccc(Cn2cccc(-c3nc4ccccc4s3)c2=O)cc1	none
CCCCN(CCCC)Cc1cc(=O)oc2ccc3ccccc3c12	none (no result: BJeLR viability, BH1578 lux ind)
CCOc1ccc(N(CC(=O)NCc2cccc(OC)c2)S(=O)(=O)c2c(C)noc2C)cc1	Anthrax LF prot inconclusive, BoNT-F LC inh inconclusive, Autofluor counter inconclusive
CCCCN(C)c1c(C)nc2ccc(C(=O)NCCCn3ccnc3)cn12	none (no result: BJeLR viability)
CNC(=S)NNC(=O)c1sccc1C	none
CC(NC(=O)c1cc2c(s1)CCCC2)C(C)(C)C (stereo not given)	Autofluor counter 16452 (no result: BJeLR viability)
COCCCn1c(=N)c(C(=O)NCc2ccc3c(c2)OCO3)cc2c(=O)n3ccccc3nc21	Autofluor counter 22332
CC(=O)Nc1cc(-c2ccc(S(C)(=O)=O)cc2)cn2c(-c3ccc(F)c(Cl)c3)cnc12	none (no result: BJeLR viability)
CCC(=O)c1cc2c(C)cc(=O)oc2c(C)c1OC	Autofluor counter 22529
CC(C)C(=O)Nc1cccc(COc2ccccc2CN(Cc2ccccc2)C(=O)OC(C)(C)C)c1	none (no result: BJeLR viability)
